In publication PMC7819943, “Rice protein-binding microarrays: a tool to detect cis-acting elements near promoter regions in rice”:
Whole data set: some 35,000 sequences, median “fluorescence intensity (a.u.)” near 10,000, cut for the highest 2% near 52,000. The full list was thinned out, with the highest values kept by preference.

Target: T1, OsWOX13 (Oryza sativa, UniProt Q5QMM3 1-267)
T1 sequence: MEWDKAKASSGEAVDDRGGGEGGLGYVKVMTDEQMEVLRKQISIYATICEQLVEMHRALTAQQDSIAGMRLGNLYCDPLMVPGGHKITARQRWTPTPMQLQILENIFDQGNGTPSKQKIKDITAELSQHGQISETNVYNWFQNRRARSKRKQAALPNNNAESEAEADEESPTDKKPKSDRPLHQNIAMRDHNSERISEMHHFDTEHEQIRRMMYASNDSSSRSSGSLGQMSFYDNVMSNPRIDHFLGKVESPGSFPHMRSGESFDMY
Assay: protein-binding microarray (RPBM); PBS, 2% BSA, 51.3 ng/ul salmon testes DNA, 50 uM zinc acetate, 200 nM TF, 25 C, 1 h; high values mean tight binding
Details: protein: recombinant; tags: N-terminal polyhistidine and DsRed monomer fusion (pET32a); label: CyDye5-dUTP incorporated in the synthesized complementary strand; 3' TTTTT single-stranded linker to array surface; dsDNA, one strand shown
In short: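 Transcription factors, each fused N-terminally to a polyhistidine tag and DsRed, were expressed in E. coli BL21-CodonPlus and purified on Ni–NTA. A custom Agilent array was made double-stranded by primer extension with Cy5-dUTP and blocked with 2% BSA. It was incubated with 200 nM protein in PBS, 2% BSA, salmon testes DNA and 50 µM zinc acetate at 25 °C for 1 h, then washed. The binding signal is per-feature fluorescence intensity (arbitrary units) read on an Axon 4000B scanner.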

Sequence	binding signal
TAAGTAATTAATTAATCAATCAATTAATCAATTATTATCCCGGAGTCACCTAGTGCAG	52600 fluorescence intensity (a.u.)
TAATTTAATTTAATTACCTCCCTAATCACTCTCGCTCGCTCGGAGTCACCTAGTGCAG	46200 fluorescence intensity (a.u.)
TTTTGATGAAATAAACTATGAAAATCCTGTGAAATTCATGCGGAGTCACCTAGTGCAG	7340 fluorescence intensity (a.u.)
GAAGTGATTGATATTTGAGCAATTAGTCCGTTGTCAGGGTCGGAGTCACCTAGTGCAG	62400 fluorescence intensity (a.u.)
CGGTTAGATTACATTGGTACCTCATGATATCTCGTACCTCCGGAGTCACCTAGTGCAG	4680 fluorescence intensity (a.u.)
TTTCAAGAGATTAATTAATTTTCTCAACTTTGCAAGGGCACGGAGTCACCTAGTGCAG	16000 fluorescence intensity (a.u.)
ACTTACAAATTTTGTACTCAATTGAGATGTGCTTCGATTGCGGAGTCACCTAGTGCAG	5640 fluorescence intensity (a.u.)
TTTCTAATTTCTTTCAGCATCGTATTAATGTCGATATTAACGGAGTCACCTAGTGCAG	3250 fluorescence intensity (a.u.)
AATATAAATTTAGATTAGCAGTGGTAAGAAGAGGGACGTCCGGAGTCACCTAGTGCAG	22600 fluorescence intensity (a.u.)
CCAATGATTGATCGATTTCTCTCCATACGCCGTGTGCCAACGGAGTCACCTAGTGCAG	59700 fluorescence intensity (a.u.)
CCCTTACTGATTGGACGGTCCCGCGCATAAGCATGCGCACCGGAGTCACCTAGTGCAG	27800 fluorescence intensity (a.u.)
CACTTAACTTAATTAGTTAATTATTGCTCTATTTTCTCTGCGGAGTCACCTAGTGCAG	60500 fluorescence intensity (a.u.)
GAGCCTAATTACGCCATGATTTGACAATGTGGTGCTACAGCGGAGTCACCTAGTGCAG	39300 fluorescence intensity (a.u.)
AATTAACGGAGGAAACTCCAATCAGATACGCAGACGGACACGGAGTCACCTAGTGCAG	8430 fluorescence intensity (a.u.)
AGTATAATGACTGTTAGATCTCCATAAAACTGGCCACAAACGGAGTCACCTAGTGCAG	3510 fluorescence intensity (a.u.)
GAGAGATGATGGGCTGGTTTGGTTTGAGGCCTAAATTAGGCGGAGTCACCTAGTGCAG	3660 fluorescence intensity (a.u.)
TTTAATTTTGAATTTTAATTAATTGGAGTTTACACGGACTCGGAGTCACCTAGTGCAG	39800 fluorescence intensity (a.u.)
CTCTTGATTGTATCCTTAGGCACTTTGTATATTCTCGAGTCGGAGTCACCTAGTGCAG	31700 fluorescence intensity (a.u.)
TGAGCTATTAGATTGGTTATAGATGAATTGAAGTTAGTAGCGGAGTCACCTAGTGCAG	14100 fluorescence intensity (a.u.)
ATTAACCAGTATTAATAATTGAGGGACGTTGTATACTGGGCGGAGTCACCTAGTGCAG	20500 fluorescence intensity (a.u.)
GTGCTGTGATTGGCCGCGCGGGATTTCCTGGGCGGGCGGGCGGAGTCACCTAGTGCAG	22600 fluorescence intensity (a.u.)
CATGATTGCTCATCTTTGTATTAAAAGAAATAATTTATGTCGGAGTCACCTAGTGCAG	53500 fluorescence intensity (a.u.)
TGCTTTGATTTTACGTCACATACACATGGTGATGCTTCAACGGAGTCACCTAGTGCAG	6250 fluorescence intensity (a.u.)

Sequence	binding signal
TTTAATCACTAATTAATTGTTGATTAGCGGCAAGTGTGACCGGAGTCACCTAGTGCAG	63800 fluorescence intensity (a.u.)
CTTAACTGTAACACTATTGCGTTGATTACTTCTACTTATTCGGAGTCACCTAGTGCAG	15200 fluorescence intensity (a.u.)
TAAGTATCCTTGATTGATTGCCTGATCGATCAGCTGCTAGCGGAGTCACCTAGTGCAG	55000 fluorescence intensity (a.u.)
CCTTAATTAATTAATTAATTACGTGCTATTTATTTCTTGGCGGAGTCACCTAGTGCAG	55300 fluorescence intensity (a.u.)
AAGAAAATTTAAAACAATTGATTACATACTAAATTAATATCGGAGTCACCTAGTGCAG	9840 fluorescence intensity (a.u.)
TTTGGATTGGGTTTGGTGGTTGGGTGGGAGGGAGGGAGCTCGGAGTCACCTAGTGCAG	18700 fluorescence intensity (a.u.)
GTAGCAAATTTACAAATTTGCAGGGCTAGCTGTTGCGGTGCGGAGTCACCTAGTGCAG	11100 fluorescence intensity (a.u.)
ATTTCAGATTGGGTTATTTGAGAGCTAAATTTCTAATGTACGGAGTCACCTAGTGCAG	4680 fluorescence intensity (a.u.)
ATTACGTAATTAATTAAAATACAAATTTCAGCATCCTTACCGGAGTCACCTAGTGCAG	42300 fluorescence intensity (a.u.)
ATTTGATCCAAATTATATGGTTATTAATCAAATCCCATAGCGGAGTCACCTAGTGCAG	10200 fluorescence intensity (a.u.)
CATTTAATTCATTGTTATATATATATATATATAGACACACCGGAGTCACCTAGTGCAG	3920 fluorescence intensity (a.u.)
ATATAATTGATAATAAATCAGGGCATGACATGTCACATATCGGAGTCACCTAGTGCAG	56400 fluorescence intensity (a.u.)
TAGCTAATTCTTAATTAATTATACGCTAATGAATCACTTTCGGAGTCACCTAGTGCAG	23900 fluorescence intensity (a.u.)
TGGCTTAATTTAATCCCCTCCATTCCGGATGCCTCTCCCTCGGAGTCACCTAGTGCAG	20200 fluorescence intensity (a.u.)
CATTGATTGACATTGTTGAGGCAGTACTGTTACAGTTGAGCGGAGTCACCTAGTGCAG	59400 fluorescence intensity (a.u.)
GGTGACAGTTTGGTTAGTGACAAATAGTTACATTCTCGTTCGGAGTCACCTAGTGCAG	5070 fluorescence intensity (a.u.)
CATTGATTGGATCGTACGCTTGTGTTGCATGACCAATGATCGGAGTCACCTAGTGCAG	44200 fluorescence intensity (a.u.)
GAGTAAATTGCACACGGATGCAATCAATTGACCTGTGCTGCGGAGTCACCTAGTGCAG	20000 fluorescence intensity (a.u.)
ACTGATAACTTCCAACTGATAATTGGAGAAGGAGGGTTTGCGGAGTCACCTAGTGCAG	12400 fluorescence intensity (a.u.)
GCAATAATTAATAAGGCTCTAGGATAATTCAAATGGTTTTCGGAGTCACCTAGTGCAG	9520 fluorescence intensity (a.u.)
AAATAAATTAATATAACTTATAAAGCAGCTTTTGTATAATCGGAGTCACCTAGTGCAG	13600 fluorescence intensity (a.u.)
TTGATGTGCAATAATTAACGAGAGAAGAGTTTTCCCATAGCGGAGTCACCTAGTGCAG	10300 fluorescence intensity (a.u.)
CCGATGTTTGATTGTTCGTTTTATTTGAAAGCCTTTTATGCGGAGTCACCTAGTGCAG	20800 fluorescence intensity (a.u.)
